The results in this text go back to ChEMBL document CHEMBL1157539, “Thousands of chemical starting points for antimalarial lead identification” (Nature, 2010).

What all share (format): functional
For test [1], the system named is Plasmodium falciparum. Kind of test: GSK_TCMDC: Inhibition of Plasmodium falciparum 3D7 in whole red blood cells, using parasite LDH activity as an index of growth. Test compounds present at 2uM.
The subject of test [2] is Plasmodium falciparum. The test is described as follows: GSK_TCMDC: Inhibition of Plasmodium falciparum Dd2 in whole red blood cells, using parasite LDH activity as an index of growth. Test compounds present at 2uM.
Another test deals with HepG2. Kind of test: GSK_TCMDC: Percent inhibition of human HepG2 cell line. Test compounds present at 10uM.

For the compound `N#Cc1ccc(N2CCN(Cc3ccc(-c4cccc(-c5nc6ccccc6[nH]5)c4)cc3)CC2)nc1.O=C(O)C(F)(F)F`, the results for the Inhibition in the test on Plasmodium falciparum [1], with Plasmodium falciparum [2] and in the test on HepG2 were 95%, 29% and 33%, respectively.
For `COc1ccccc1N1CCN(Cc2c(O)ccc3cc(Br)ccc23)CC1`, the Inhibition in the test on Plasmodium falciparum [1] was 89%; in the test with Plasmodium falciparum [2] it was 75%; in the test with HepG2, 8%.
With `CC(C)CCNC(=O)C1Cc2c([nH]c3cc(Br)ccc23)C2(CCN(Cc3ccccc3)CC2)N1` (stereo unspecified), the Inhibition is reported as 96% in the test on Plasmodium falciparum [1], 45% in the test with Plasmodium falciparum [2] and 10% with HepG2.
For `Cc1cccc2nc(-c3ccc(-c4cccc(CNC5CCN(C)CC5)c4)s3)[nH]c12.O=C(O)C(F)(F)F`, the values for the Inhibition in the test with Plasmodium falciparum [1], with Plasmodium falciparum [2] and with HepG2 were 98%, 73% and 21%, respectively.
Regarding `COc1cccc(CCc2nc3c(N4CCC(Cc5ccccc5)CC4)cccc3n2CC2CNCCO2)c1.O=C(O)C(F)(F)F` (stereo unspecified), the Inhibition in the test on Plasmodium falciparum [1] turned out to be 94%; with Plasmodium falciparum [2], 96%; in the test on HepG2 it was 4%.
In the case of `COc1ccc(-c2nc(NC(=O)CSc3ccccc3)sc2C)cc1`, the Inhibition in the test on Plasmodium falciparum [1] turned out to be 94%; with Plasmodium falciparum [2], 31%; in the test on HepG2 it was 6%.
On the same counts, the results for `COc1ccc(CNCc2ccc(-c3cccc(-c4nc5cccc(C)c5[nH]4)c3)cc2)cc1.O=C(O)C(F)(F)F` are 100%, 100% and 69%.
`O=C(NC(Cc1ccccc1)C(=O)O)c1cc(=O)c2ccccc2o1` (stereo unspecified): the Inhibition was determined as 99% in the test on Plasmodium falciparum [1], 10% in the test with Plasmodium falciparum [2] and 53% in the test with HepG2.
In the case of `O=C(NCCCCCN1CCC(c2c[nH]c3ccccc23)CC1)Nc1ccc(Cl)c(Cl)c1`, the Inhibition with Plasmodium falciparum [1] came out at 92%; in the test on Plasmodium falciparum [2], 0%; in the test with HepG2, 42%.
The matching figures for `Cc1c(C(=O)N2CCc3cc4nccc(N5CCN6CCC[C@H]6C5)c4cc32)cnn1-c1ccc(C#N)cc1.Cl`: 90%, 27% and 0%.
For the compound `Cc1cccc2nc(-c3ccc(-c4cccc(C(=O)NCCN5CCCC5)c4)s3)[nH]c12`, the Inhibition with Plasmodium falciparum [1] amounted to 94%; with Plasmodium falciparum [2], 2%; with HepG2, 22%.
For `O=C(Nc1ccc(N2CCCCC2)c(Cl)c1)c1ccco1`, the results for the Inhibition in the test on Plasmodium falciparum [1], in the test on Plasmodium falciparum [2] and with HepG2 were 96%, 95% and 0%, respectively.
For the compound `CO/N=C(\C)c1ccc2c(c1)CCN(CCC1CCC(NC(=O)/C=C/c3ccc(F)cc3)CC1)CC2.Cl` (stereo unspecified), the Inhibition in the test with Plasmodium falciparum [1] was found to be 95%; in the test on Plasmodium falciparum [2], 15%; in the test with HepG2 it was 45%.
Regarding `COc1cc(OC)cc(-c2nn(-c3ccc([N+](=O)[O-])cc3Cl)c(=S)n2Cc2ccco2)c1`, the Inhibition in the test with Plasmodium falciparum [1] was 100%; in the test with Plasmodium falciparum [2] it was 100%; in the test with HepG2, 15%.
Take `Cc1nc(-c2ccc(-c3ccc(NC(=O)c4coc5ccc(N6CC(C)N(C)C(C)C6)cc45)cc3)c(C)c2)no1.Cl` (stereo unspecified): the Inhibition is reported as 96% in the test with Plasmodium falciparum [1], 46% in the test on Plasmodium falciparum [2] and 21% with HepG2.
`COc1ccc2[nH]c(C)cc(=NN=Cc3cc(OC)c(OC)cc3OC)c2c1`: the Inhibition with Plasmodium falciparum [1] was found to be 100%; in the test on Plasmodium falciparum [2], 56%; with HepG2, 1%.
On the same counts, the results for `Cc1cccc2nc(-c3cccc(-c4cccc(CNCCNC(=O)c5ccnn5C)c4)c3)[nH]c12.O=C(O)C(F)(F)F` are 100%, 71% and 26%.
In the case of `CCCC(C)Nc1nc(C)cc(NCCC(=O)Nc2ccccc2)n1.O=C(O)C(F)(F)F` (stereo unspecified), the values for the Inhibition in the test on Plasmodium falciparum [1], in the test with Plasmodium falciparum [2] and in the test with HepG2 were 96%, 11% and 12%, respectively.
As for `COc1ccc(/C=C/C(=O)N2CCc3cc4nccc(N5CCN6CCC[C@H]6C5)c4cc32)cc1`, the Inhibition is recorded as 100% in the test on Plasmodium falciparum [1], 98% with Plasmodium falciparum [2] and 0% in the test on HepG2.
As to `CCOC(=O)c1cccc(NC(=O)Nc2cc(C)nc3ccccc23)c1`, the Inhibition in the test with Plasmodium falciparum [1] was 100%; in the test with Plasmodium falciparum [2], 90%; in the test on HepG2, 14%.
For `O=C(O)C(F)(F)F.O=C1CCCN1CCCNCc1cccc(-c2ccc(-c3nc4cc(C(F)(F)F)ccc4[nH]3)cc2)c1`, the figures for the Inhibition in the test with Plasmodium falciparum [1], in the test with Plasmodium falciparum [2] and in the test with HepG2 were 100%, 96% and 15%, respectively.
Consider `Cc1csc(-c2ncc(OC[C@@H](N)Cc3ccccc3)cc2-c2ccc3[nH]nc(C)c3c2)c1.O=C(O)C(F)(F)F`, for which the Inhibition in the test on Plasmodium falciparum [1] stood at 98%; in the test with Plasmodium falciparum [2] it was 35%; in the test with HepG2, 48%.
Regarding `CC(C)(CNCc1cccc(Oc2cccc(C(F)(F)F)c2)c1)c1nc(-c2ccnc(N)n2)c(-c2ccc(Cl)c(O)c2)[nH]1.Cl`, the Inhibition with Plasmodium falciparum [1] was 99%; in the test with Plasmodium falciparum [2], 98%; in the test on HepG2 it was 23%.
`CN(C)c1ccc(CN2CCCCC(NC(=O)c3cc(-c4ccccc4F)cs3)C2)cc1.O=C(O)C(F)(F)F` (stereo unspecified): the Inhibition in the test on Plasmodium falciparum [1] is given as 100%; in the test with Plasmodium falciparum [2] it was 28%; with HepG2, 13%.
On the same counts, the results for `CS(=O)(=O)CCNCc1ccc(-c2ccc3c(Nc4ccc(Oc5ccccn5)cc4)ccnc3c2)o1` are 100%, 99% and 0%.
Consider `CN1CCCC(OC(=O)c2ccccc2)C1` (stereo unspecified), for which the Inhibition in the test on Plasmodium falciparum [1] is 100%; with Plasmodium falciparum [2] it was 0%; with HepG2 it was 4%.
For `Cc1ccc(C)c(Cn2ccc3nc(Cl)nc(Cl)c32)c1`, the values for the Inhibition in the test on Plasmodium falciparum [1], with Plasmodium falciparum [2] and in the test on HepG2 were 95%, 68% and 0%, respectively.
As for `CCCC[C@@H](C(=O)NCCc1ccc(Cl)cc1)N1C(=O)CCC1C(=O)Nc1ccc(Cl)c(Cl)c1` (stereo partly specified), the Inhibition in the test on Plasmodium falciparum [1] stood at 95%; in the test with Plasmodium falciparum [2] it was 2%; in the test with HepG2 it was 4%.
Take `COc1ccc2oc(=O)c(C#N)c(O)c2c1`: the Inhibition with Plasmodium falciparum [1] is reported as 99%; with Plasmodium falciparum [2], 0%; with HepG2, 0%.
`Cc1cccc2c1NC(=O)/C2=N/NC(=S)N(C)C`: the Inhibition is given as 96% in the test on Plasmodium falciparum [1], 59% in the test on Plasmodium falciparum [2] and 48% in the test with HepG2.
As to `Cl.Clc1ccc2c(NCCCCCCCCNc3ccnc4cc(Cl)ccc34)ccnc2c1`, the Inhibition in the test on Plasmodium falciparum [1] was 99%; in the test on Plasmodium falciparum [2], 96%; with HepG2 it was 2%.
`Cc1ccccc1Cn1c(CN2CCC(C(=O)NC3CC3)CC2)cc2ccccc21`: the figures for the Inhibition with Plasmodium falciparum [1], in the test on Plasmodium falciparum [2] and with HepG2 were 97%, 96% and 7%, respectively.
